The values that follow come from PubChem BioAssay (EPA / NIEHS).

A short description of test [1]: ATG_CMV_CIS: Attagene CIS-FACTORIAL HepG2 Assay for human CMV (Internal Marker) (AID 2282928).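 Also: endpoint acts as a background internal control marker rather than a target.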 The settings on record: HepG2 CMV promoter reporter, transcription factor profiling; actives raise or lower the signal. A digest of the protocol: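 Endogenous transcription factor activity read in HepG2 via transfected cis-promoter reporter units. After 24 h dosing, reporter mRNA measured by RT-PCR/capillary electrophoresis; gain or loss of signal fit relative to DMSO.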

A short description of test [2]: ATG_DR4_LXR_CIS: Attagene CIS-FACTORIAL HepG2 Assay for human Liver X Receptor (LXR), DR4 submotif (AID 2282929). The settings on record: HepG2 Attagene DR4 cis-reporter, mRNA transcription; actives raise or lower the signal. A digest of the protocol:
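Transiently transfected HepG2 liver cells; cis-regulated reporters; 24 h dosing. RT-PCR plus CE read-out of reporter mRNA. DMSO baseline, bidirectional curve fitting.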

Test [3] is described as follows: ATG_AP_2_CIS: Attagene CIS-FACTORIAL HepG2 Assay for human Activator Protein 2 (AP-2) (AID 2282932). The conditions noted are these: HepG2 AP-2 cis-reporter, Attagene transcription factor profiling; actives raise or lower the signal. Put shortly:
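HepG2 cells were transiently transfected with multiple cis-promoter reporter transcription units and dosed for 24 h. Reporter mRNA was measured by RT-PCR with capillary electrophoresis fluorescence; bidirectional fits relative to DMSO baseline.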

Test [4] deals with Transcription factor E2F1 (Homo sapiens) (UniProt Q01094). The test can be described thus: ATG_E2F_CIS: Attagene CIS-FACTORIAL HepG2 Assay for human E2F Transcription Factor 1 (AID 2282935). The settings on record: HepG2 Attagene cis-reporter, E2F reporter RNA transcripts; actives raise or lower the signal. A digest of the protocol: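 HepG2 cells transiently transfected with multiplexed cis-element reporter units, dosed for 24 h. Reporter mRNA measured by RT-PCR, 6-FAM primer-extension labeling, HpaI digestion and capillary electrophoresis; bidirectional fit versus DMSO baseline.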
Chain of Transcription factor E2F1 (Homo sapiens) (Q01094 whole entry, looked up): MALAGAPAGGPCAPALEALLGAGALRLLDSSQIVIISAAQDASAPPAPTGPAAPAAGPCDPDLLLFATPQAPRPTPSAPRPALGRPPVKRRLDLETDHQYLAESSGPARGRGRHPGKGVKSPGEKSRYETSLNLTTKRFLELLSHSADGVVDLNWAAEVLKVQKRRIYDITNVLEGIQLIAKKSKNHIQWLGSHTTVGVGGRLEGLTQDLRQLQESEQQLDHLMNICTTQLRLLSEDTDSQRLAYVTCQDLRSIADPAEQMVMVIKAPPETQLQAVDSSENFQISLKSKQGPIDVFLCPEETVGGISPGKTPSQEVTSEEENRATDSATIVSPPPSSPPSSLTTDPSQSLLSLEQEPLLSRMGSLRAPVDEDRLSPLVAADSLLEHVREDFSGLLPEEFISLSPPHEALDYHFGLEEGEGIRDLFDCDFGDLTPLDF

Test [5] in a line: ATG_M_61_CIS: Attagene CIS-FACTORIAL HepG2 Assay for M61 Transcription Factor (Internal Marker) (AID 2282937). The settings on record: HepG2 Attagene CIS-FACTORIAL M61 internal marker reporter; actives raise or lower the signal. A digest of the protocol:
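Multiplexed reporter mRNA assay, HepG2 human hepatoma cells, 24 h treatment. Signal: FAM-labelled, HpaI-digested RT-PCR fragments by CE. Fit: bidirectional, baseline DMSO.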

The nature of test [6]: ATG_EGR_CIS: Attagene CIS-FACTORIAL HepG2 Assay for human Early Growth Response 1 (EGR1) (AID 2282938). The conditions noted are these: HepG2 Attagene CIS-FACTORIAL EGR reporter mRNA; actives raise or lower the signal. A digest of the protocol:
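Multiplexed cis-reporter system in human hepatoma HepG2 cells, transiently transfected. Cells are dosed for 24 h; reporter transcripts are amplified, fluorescently tagged and sized by capillary electrophoresis, with DMSO as negative control.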

Test [7] can be described thus: ATG_Ets_CIS: Attagene CIS-FACTORIAL HepG2 Assay for human Erythroblast Transformation Specific (ETS) (AID 2282941). The conditions noted are these: HepG2 ETS cis-reporter transcription, actives raise or lower the signal. A digest of the protocol: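 Steps: transfect HepG2 with multiple reporter units; treat compound 24 h; isolate RNA, DNase-treat, reverse-transcribe; PCR-amplify, label with 6-FAM, digest with HpaI; separate by capillary electrophoresis. Activity fitted both directions versus DMSO.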

The target of test [8] is Hepatocyte nuclear factor 3-beta (Homo sapiens) (UniProt Q9Y261). Kind of test: ATG_FoxA2_CIS: Attagene CIS-FACTORIAL HepG2 Assay for human Forkhead box A2 (FOXA2) (AID 2282942). The conditions noted are these: HepG2 cis-reporter transcription factor activity, 24 h; actives raise or lower the signal. Put shortly:
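Multiplexed cis-element reporter assay in transiently transfected HepG2. Twenty-four hours post-dosing, RNA was reverse-transcribed, amplified, FAM-labelled, HpaI-digested and separated by CE. Activity gain or loss relative to DMSO.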

Test [9] is described as follows: ATG_FoxO_CIS: Attagene CIS-FACTORIAL HepG2 Assay for human Forkhead box O (FoxO) (AID 2282943). The conditions noted are these: HepG2 Attagene cis-reporter, FoxO element, mRNA; actives raise or lower the signal. A digest of the protocol: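 24 h chemical exposure, HepG2 with transient cis-MRTU transfection. RNA extraction, oligo(dT) RT, reporter-specific PCR, primer-extension labelling, HpaI digestion, CE fragment analysis; bidirectional fit, DMSO baseline.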

A short description of test [10]: ATG_GATA_CIS: Attagene CIS-FACTORIAL HepG2 Assay for human GATA Binding Protein (AID 2282944). The settings on record: HepG2 GATA cis-element reporter, Attagene multiplex mRNA; actives raise or lower the signal. A digest of the protocol: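 Endogenous transcription factor activity was captured through cis-promoter-driven reporters in transfected HepG2 cells. After 24 h exposure, reporter transcripts were quantified by RT-PCR with fluorescent capillary electrophoresis, and responses fitted both directions against DMSO.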

The nature of test [11]: ATG_ISRE_CIS: Attagene CIS-FACTORIAL HepG2 Assay for human Interferon Regulatory Factor 1 (IRF1) binding to an Interferon-Stimulated Response Element (ISRE) (AID 2282948). The conditions noted are these: HepG2 ISRE cis-reporter (Attagene), mRNA transcription readout; actives raise or lower the signal. A digest of the protocol:
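Transfected HepG2 (multiple reporter transcription units, cis elements) dosed 24 h. RNA → oligo(dT) RT → PCR → 6-FAM primer extension → HpaI → CE. DMSO = negative control/baseline.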

Test [12] in a line: ATG_M_32_CIS: Attagene CIS-FACTORIAL HepG2 Assay for M32 Transcription Factor (Internal Marker) (AID 2282949).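 Also: background control marker of the multiplexed CIS panel rather than a real target.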 The settings on record: HepG2 Attagene cis-factorial M32 reporter, mRNA; actives raise or lower the signal. A digest of the protocol:
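Internal background marker read-out: RT-PCR/capillary electrophoresis fluorescence of reporter transcripts from transiently transfected HepG2 cells after 24 h chemical exposure. Activity fitted bidirectionally relative to DMSO negative control.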

The target of test [13] is Hepatocyte nuclear factor 6 (Homo sapiens) (UniProt Q9UBC0). The test can be described thus: ATG_HNF6_CIS: Attagene CIS-FACTORIAL HepG2 Assay for human Hepatocyte Nuclear Factor 6 (HNF6) (AID 2282952). The settings on record: HepG2 Attagene cis-factorial HNF6 reporter transcription; actives raise or lower the signal. A digest of the protocol: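 HepG2, transient MRTU transfection (cis promoters); 24 h chemical exposure; total RNA → oligo(dT) RT → PCR → 6-FAM labelling → HpaI cut → CE; bidirectional fit vs DMSO.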
Chain of Hepatocyte nuclear factor 6 (Homo sapiens) (Q9UBC0 whole entry, looked up): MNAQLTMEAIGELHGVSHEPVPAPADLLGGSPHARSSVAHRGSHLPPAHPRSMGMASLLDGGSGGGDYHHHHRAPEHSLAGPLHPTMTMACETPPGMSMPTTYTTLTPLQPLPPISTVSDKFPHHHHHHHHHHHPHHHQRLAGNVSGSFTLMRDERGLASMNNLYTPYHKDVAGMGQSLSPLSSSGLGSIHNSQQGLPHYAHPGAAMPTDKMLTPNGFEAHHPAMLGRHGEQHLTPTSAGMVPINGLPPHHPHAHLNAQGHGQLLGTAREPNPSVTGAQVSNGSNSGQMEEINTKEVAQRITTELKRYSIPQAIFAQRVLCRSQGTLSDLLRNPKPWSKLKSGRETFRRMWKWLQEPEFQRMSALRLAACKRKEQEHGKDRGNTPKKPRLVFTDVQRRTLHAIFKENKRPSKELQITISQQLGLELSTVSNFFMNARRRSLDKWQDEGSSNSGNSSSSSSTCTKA

For test [14], the target named is Heat shock factor protein 1 (Homo sapiens) (UniProt Q00613). Kind of test: ATG_HSE_CIS: Attagene CIS-FACTORIAL HepG2 Assay for human Heat Shock Transcription Factor 1 (HSE) (AID 2282953). The conditions noted are these: HepG2 HSE cis-reporter, Attagene RNA transcription; actives raise or lower the signal. A digest of the protocol:
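Cells were transfected with cis-element-driven reporter constructs, dosed for 24 h, then total RNA was reverse-transcribed and reporter cDNA amplified, FAM-labelled and digested with HpaI. Fragments were resolved by capillary electrophoresis; gain or loss was fitted against DMSO.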

Test [15] is described as follows: ATG_MRE_CIS: Attagene CIS-FACTORIAL HepG2 Assay for human Metal Responsive Element (MRE) (AID 2282954). The conditions noted are these: HepG2 MRE cis-reporter transcription, Attagene multiplex; actives raise or lower the signal. Put shortly: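 HepG2 cells transiently transfected with multiple cis-element reporter units measure endogenous MTF1-driven transcription. After 24 h compound exposure, reporter mRNA is quantified by RT-PCR with 6-FAM labelling, HpaI digestion and capillary electrophoresis; bidirectional fits versus DMSO.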

The target of test [16] is Paired box protein Pax-6 (Homo sapiens) (UniProt P26367). The test can be described thus: ATG_Pax6_CIS: Attagene CIS-FACTORIAL HepG2 Assay for human Paired Box 6 (PAX6) (AID 2282956). The settings on record: HepG2 CIS-FACTORIAL PAX6 reporter transcription, RNA readout; actives raise or lower the signal. A digest of the protocol:
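Transient MRTU transfection of HepG2 → compound exposure 24 h → TriZol RNA, oligo(dT) RT → PCR, 6-FAM primer extension, HpaI cut → capillary electrophoresis; activity fitted both directions against DMSO.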

Test [17] is described as follows: ATG_PXRE_CIS: Attagene CIS-FACTORIAL HepG2 Assay for human Pregnane X Receptor Element (PXRE) (AID 2282957). The settings on record: HepG2 Attagene CIS-FACTORIAL PXRE reporter, mRNA; actives raise or lower the signal. Put shortly:
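Transfect HepG2 with MRTUs (cis promoter elements); dose chemical, incubate 24 h; isolate RNA, RT with oligo(dT), PCR, 6-FAM label, HpaI cut, CE. Gain/loss fit vs DMSO.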

A short description of test [18]: ATG_Sox_CIS: Attagene CIS-FACTORIAL HepG2 Assay for human SRY-box transcription factor (SOX) (AID 2282960). The conditions noted are these: HepG2 Attagene cis-factorial SOX reporter, mRNA; actives raise or lower the signal. A digest of the protocol:
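Fluorescence-labelled cDNA fragments from reporter transcripts, sized by CE, give the signal. Cells: HepG2, transiently transfected with cis-regulated reporter units. Exposure 24 h; DMSO negative control; bidirectional curve fitting.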

The nature of test [19]: ATG_SREBP_CIS: Attagene CIS-FACTORIAL HepG2 Assay for human Sterol Regulatory Element Binding (SREBP) (AID 2282962). The settings on record: HepG2 Attagene cis-factorial SREBP reporter, mRNA; actives raise or lower the signal. A digest of the protocol: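 Transfected HepG2 (cis-regulated reporter library, endogenous TFs) → compound 24 h → total RNA → oligo(dT) RT → reporter-specific PCR → FAM primer extension, HpaI cut → CE fluorescence. Fit bidirectional vs DMSO.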

Test [20] deals with Androgen receptor (Homo sapiens) (UniProt P10275). The test can be described thus: ATG_AR_TRANS: Attagene TRANS-FACTORIAL HepG2 Assay for human Androgen Receptor (AR) (AID 2282973; active = hit-call score of the fitted dose curve at least 0.9, where 1 is the maximum). The settings on record: HepG2 Attagene TRANS-FACTORIAL AR reporter transcription. Put shortly:
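Steps: transfect HepG2 with multiple GAL4-UAS reporter transcription units (TRANS format, exogenous NR-Gal4 protein); dose 24 h; isolate RNA, reverse-transcribe, PCR-amplify, FAM-label, HpaI-digest; resolve by capillary electrophoresis. Positive direction vs DMSO.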

Inconclusive results are not listed. The source made the active and inactive calls. The calls were made as follows, unless noted: active = hit-call score of the fitted dose curve at least 0.9, where 1 is the maximum; inactive = score below 0.9.

Chain of Hepatocyte nuclear factor 3-beta (Homo sapiens) (Q9Y261 whole entry, looked up): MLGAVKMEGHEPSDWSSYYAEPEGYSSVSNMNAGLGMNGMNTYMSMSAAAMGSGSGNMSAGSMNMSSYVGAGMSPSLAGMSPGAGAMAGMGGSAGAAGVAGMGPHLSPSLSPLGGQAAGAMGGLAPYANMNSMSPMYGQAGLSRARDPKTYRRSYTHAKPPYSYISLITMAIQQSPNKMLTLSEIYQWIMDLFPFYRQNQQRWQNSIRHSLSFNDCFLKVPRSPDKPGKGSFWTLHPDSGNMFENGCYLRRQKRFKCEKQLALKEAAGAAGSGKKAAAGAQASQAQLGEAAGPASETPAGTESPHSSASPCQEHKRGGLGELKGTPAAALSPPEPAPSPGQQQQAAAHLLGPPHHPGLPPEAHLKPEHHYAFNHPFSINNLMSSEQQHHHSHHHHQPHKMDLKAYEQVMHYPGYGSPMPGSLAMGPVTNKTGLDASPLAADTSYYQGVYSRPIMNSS
Chain of Heat shock factor protein 1 (Homo sapiens) (Q00613 whole entry, looked up, the tested form may be a part): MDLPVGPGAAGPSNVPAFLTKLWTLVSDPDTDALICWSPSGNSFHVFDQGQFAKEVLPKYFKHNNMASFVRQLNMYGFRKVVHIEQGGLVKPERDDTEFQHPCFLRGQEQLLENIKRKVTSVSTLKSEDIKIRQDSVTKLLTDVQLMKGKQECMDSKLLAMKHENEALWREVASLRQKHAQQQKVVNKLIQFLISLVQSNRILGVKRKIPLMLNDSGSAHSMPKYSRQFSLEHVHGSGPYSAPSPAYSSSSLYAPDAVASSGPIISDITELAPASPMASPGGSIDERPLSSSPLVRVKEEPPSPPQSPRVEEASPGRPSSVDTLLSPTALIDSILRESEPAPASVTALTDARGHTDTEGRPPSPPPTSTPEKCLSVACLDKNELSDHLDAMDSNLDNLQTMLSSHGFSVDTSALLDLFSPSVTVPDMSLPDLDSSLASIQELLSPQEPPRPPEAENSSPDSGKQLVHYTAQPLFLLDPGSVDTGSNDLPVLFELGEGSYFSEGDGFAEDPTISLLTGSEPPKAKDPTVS
Chain of Paired box protein Pax-6 (Homo sapiens) (P26367 whole entry, looked up): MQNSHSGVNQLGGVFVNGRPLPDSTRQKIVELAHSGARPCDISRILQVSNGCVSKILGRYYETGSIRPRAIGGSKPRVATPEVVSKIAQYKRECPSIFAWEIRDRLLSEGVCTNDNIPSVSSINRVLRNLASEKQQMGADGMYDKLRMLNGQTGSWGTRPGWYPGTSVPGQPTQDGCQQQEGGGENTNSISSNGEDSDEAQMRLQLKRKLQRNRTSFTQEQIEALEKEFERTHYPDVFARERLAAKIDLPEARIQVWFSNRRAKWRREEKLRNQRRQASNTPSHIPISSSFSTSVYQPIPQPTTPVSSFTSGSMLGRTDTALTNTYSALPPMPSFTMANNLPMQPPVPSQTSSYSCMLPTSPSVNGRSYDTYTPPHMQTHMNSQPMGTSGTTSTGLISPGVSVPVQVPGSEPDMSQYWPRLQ
Chain of Androgen receptor (Homo sapiens) (P10275 whole entry, looked up, the tested form may be a part): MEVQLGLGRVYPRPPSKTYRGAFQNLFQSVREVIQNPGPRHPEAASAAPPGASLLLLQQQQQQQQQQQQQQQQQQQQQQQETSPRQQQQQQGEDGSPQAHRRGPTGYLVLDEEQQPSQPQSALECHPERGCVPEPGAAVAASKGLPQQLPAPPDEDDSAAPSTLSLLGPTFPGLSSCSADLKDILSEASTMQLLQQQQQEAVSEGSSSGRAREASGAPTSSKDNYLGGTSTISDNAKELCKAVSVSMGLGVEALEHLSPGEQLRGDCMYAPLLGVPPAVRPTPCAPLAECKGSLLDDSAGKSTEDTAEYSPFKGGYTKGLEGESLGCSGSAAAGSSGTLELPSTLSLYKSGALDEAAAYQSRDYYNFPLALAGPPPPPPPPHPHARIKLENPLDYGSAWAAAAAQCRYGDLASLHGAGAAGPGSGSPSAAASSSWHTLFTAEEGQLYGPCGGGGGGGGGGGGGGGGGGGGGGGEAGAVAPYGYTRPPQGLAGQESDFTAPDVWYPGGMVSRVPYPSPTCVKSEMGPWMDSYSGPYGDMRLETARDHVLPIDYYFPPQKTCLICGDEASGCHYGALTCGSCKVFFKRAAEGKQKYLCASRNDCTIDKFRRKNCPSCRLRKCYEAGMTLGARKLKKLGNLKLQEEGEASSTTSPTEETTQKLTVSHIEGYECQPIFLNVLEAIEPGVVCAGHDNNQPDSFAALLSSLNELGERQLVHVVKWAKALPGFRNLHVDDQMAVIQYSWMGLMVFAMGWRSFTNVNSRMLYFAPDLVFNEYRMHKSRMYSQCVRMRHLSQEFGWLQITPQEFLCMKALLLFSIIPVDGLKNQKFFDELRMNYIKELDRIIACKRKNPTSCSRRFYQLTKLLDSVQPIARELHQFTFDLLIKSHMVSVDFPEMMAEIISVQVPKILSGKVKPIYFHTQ

For the molecule `CC=Cc1ccc2c(c1)OCO2`, the call in [1], in [2], in test [3], in [4], in test [5] and in test [6] was inactive. The molecule was called inactive in test [7], in test [8], in [9], in [10], in test [11] and in test [12]. The call in [13], in test [14], in [15], in [16], in [17] and in test [18] was inactive. In [19], the molecule was classed as inactive.
For the molecule `O=C(O)c1cc[c]([Hg][Cl])cc1`, the molecule was classed as inactive in test [1], in test [2], in test [3], in test [4], in [5] and in test [6]. Further, the call in test [7], in test [8], in [9], in test [10], in test [11] and in test [12] was inactive. Moreover, the molecule was called inactive in [13], in test [14], in test [16], in test [17], in [18] and in test [19]. Besides, the AC50 in [15] is 7.75 µM (active).
For the molecule `Cc1ccc(N(C)C)cc1`, the molecule was classed as inactive in test [20].
On to `C=CC(=O)OCCCCOC(=O)C=C`, for which the AC50 in test [1] is 74 µM (active); in test [2], 52.4 µM (active); in test [6], 62.4 µM (active); in test [7] it was 77.3 µM (active); in [9], 54.7 µM (active); in test [11], 54.1 µM (active). The concentration at half-maximal activity (AC50) is 64 µM (active) in test [15], 52.4 µM (active) in test [16], 158 µM (active) in [17] and 80.9 µM (active) in test [19]. Moreover, the outcome in test [3], in test [4], in test [5], in test [8], in [10] and in test [12] was inactive. For the same molecule, the result in [13], in test [14] and in test [18] was inactive.
Take `C#CC1(O)CCCCC1`: the molecule was called inactive in test [1], in test [2], in test [3], in test [4], in test [5] and in test [6]. The call in test [7], in test [8], in [9], in [10], in [11] and in [12] was inactive. For the same molecule, the call in test [13], in [14], in test [15], in test [16], in test [17] and in test [18] was inactive. Besides, the molecule was classed as inactive in test [19].
`O=C(O)CCCc1ccc(N(CCCl)CCCl)cc1`: the molecule was called inactive in [1], in [3], in [4], in test [5], in test [6] and in test [7]. The molecule was classed as inactive in test [8], in [9], in [10], in [11], in test [12] and in test [13]. Further, the result in test [14], in test [15], in test [16], in [17], in test [18] and in [19] was inactive. For the same molecule, the AC50 in test [2] was 112 µM (active).
